Experimental data: the supplement of paper PMC13380429
Unmarked numbers belong to inactive results.

Tested on: Vero E6 infected with SARS-CoV-2
Experiment: inhibition of SARS-CoV-2 cytopathic effect; higher = more antiviral protection, active = above 15
Conditions: 48 h

SMILES: COc1cccc(C(=O)CCN[C@@H](C)[C@H](O)c2ccccc2)c1 [oxyfedrine]
- inhibition of SARS-CoV-2 cytopathic effect (1 nM): 0.05%
- inhibition of SARS-CoV-2 cytopathic effect (8.33 nM): 1.34%
- inhibition of SARS-CoV-2 cytopathic effect (100 nM): -0.45%
- inhibition of SARS-CoV-2 cytopathic effect (833.33 nM): 0.14%
- inhibition of SARS-CoV-2 cytopathic effect (10000 nM): 1.77%

SMILES: CC[C@@](C)(Nc1ccnc(-c2c[nH]c3ncccc23)n1)C(=O)NCC(F)(F)F [decernotinib]
- inhibition of SARS-CoV-2 cytopathic effect (1 nM): -1.03%
- inhibition of SARS-CoV-2 cytopathic effect (8.33 nM): 0.41%
- inhibition of SARS-CoV-2 cytopathic effect (100 nM): -0.04%
- inhibition of SARS-CoV-2 cytopathic effect (833.33 nM): 1.86%
- inhibition of SARS-CoV-2 cytopathic effect (10000 nM): 2.32%

SMILES: O=C1CC[C@@](c2ccccc2)(C2CCN(Cc3ccc(I)cc3)CC2)C(=O)N1 [iododexetimide]
- inhibition of SARS-CoV-2 cytopathic effect (1 nM): 1.14%
- inhibition of SARS-CoV-2 cytopathic effect (8.33 nM): -0.02%
- inhibition of SARS-CoV-2 cytopathic effect (100 nM): -0.5%
- inhibition of SARS-CoV-2 cytopathic effect (833.33 nM): -1.35%
- inhibition of SARS-CoV-2 cytopathic effect (10000 nM): -6.84%

SMILES: O=S(=O)(N[C@H](CO)C(C(F)(F)F)C(F)(F)F)c1ccc(Cl)s1 [begacestat]
- inhibition of SARS-CoV-2 cytopathic effect (1 nM): -4.03%
- inhibition of SARS-CoV-2 cytopathic effect (8.33 nM): -5.1%
- inhibition of SARS-CoV-2 cytopathic effect (100 nM): -1.3%
- inhibition of SARS-CoV-2 cytopathic effect (833.33 nM): -4.51%
- inhibition of SARS-CoV-2 cytopathic effect (10000 nM): -7.85%

SMILES: C#Cc1cccc(Nc2ncnc3cc4c(cc23)OCCOCCOCCO4)c1 [icotinib]
- inhibition of SARS-CoV-2 cytopathic effect (1 nM): 1.1%
- inhibition of SARS-CoV-2 cytopathic effect (8.33 nM): 0.11%
- inhibition of SARS-CoV-2 cytopathic effect (100 nM): -1.65%
- inhibition of SARS-CoV-2 cytopathic effect (833.33 nM): -2.37%
- inhibition of SARS-CoV-2 cytopathic effect (10000 nM): -5.92%

SMILES: CCOc1cc([C@@H](CS(C)(=O)=O)N2C(=O)c3cccc(NC(C)=O)c3C2=O)ccc1OC [apremilast]
- inhibition of SARS-CoV-2 cytopathic effect (1 nM): 2.28%
- inhibition of SARS-CoV-2 cytopathic effect (8.33 nM): -0.67%
- inhibition of SARS-CoV-2 cytopathic effect (100 nM): 1.6%
- inhibition of SARS-CoV-2 cytopathic effect (833.33 nM): -0.47%
- inhibition of SARS-CoV-2 cytopathic effect (10000 nM): -2.14%

SMILES: Cc1cc(-c2ncc(CC(=O)Nc3ccc(-c4cnccn4)cn3)cc2C)ccn1
- inhibition of SARS-CoV-2 cytopathic effect (1 nM): -0.34%
- inhibition of SARS-CoV-2 cytopathic effect (8.33 nM): -0.01%
- inhibition of SARS-CoV-2 cytopathic effect (100 nM): -1.16%
- inhibition of SARS-CoV-2 cytopathic effect (833.33 nM): 1.44%
- inhibition of SARS-CoV-2 cytopathic effect (10000 nM): 2.89%

SMILES: CCCCCCc1ccc(O)cc1O.Nc1c2ccccc2nc2ccccc12 [acrisorcin]
- inhibition of SARS-CoV-2 cytopathic effect (1 nM): 1.59%
- inhibition of SARS-CoV-2 cytopathic effect (8.33 nM): 2.93%
- inhibition of SARS-CoV-2 cytopathic effect (100 nM): 1.22%
- inhibition of SARS-CoV-2 cytopathic effect (833.33 nM): 3.53%
- inhibition of SARS-CoV-2 cytopathic effect (10000 nM): -18.5%

SMILES: CC(C)NC(=O)N1CC[C@H](NC2=Nc3cc(F)ccc3N(CC(F)F)c3ccc(Cl)cc32)C1
- inhibition of SARS-CoV-2 cytopathic effect (1 nM): 2.37%
- inhibition of SARS-CoV-2 cytopathic effect (8.33 nM): 0.15%
- inhibition of SARS-CoV-2 cytopathic effect (100 nM): 3.33%
- inhibition of SARS-CoV-2 cytopathic effect (833.33 nM): 8.12%
- inhibition of SARS-CoV-2 cytopathic effect (10000 nM): -0.57%

SMILES: CCN1CCN(c2cc3c(cc2F)c(=O)c(C(=O)O)cn3C2CC2)CC1 [enrofloxacin]
- inhibition of SARS-CoV-2 cytopathic effect (1 nM): 2.85%
- inhibition of SARS-CoV-2 cytopathic effect (8.33 nM): 4.7%
- inhibition of SARS-CoV-2 cytopathic effect (100 nM): 2.54%
- inhibition of SARS-CoV-2 cytopathic effect (833.33 nM): 2.88%
- inhibition of SARS-CoV-2 cytopathic effect (10000 nM): 5.39%

SMILES: N=C(N)NCCSSCCNC(=N)N [guanidinoethyldisulfide-bicarbonate]
- inhibition of SARS-CoV-2 cytopathic effect (1 nM): -2.83%
- inhibition of SARS-CoV-2 cytopathic effect (8.33 nM): -2.77%
- inhibition of SARS-CoV-2 cytopathic effect (100 nM): -1.91%
- inhibition of SARS-CoV-2 cytopathic effect (833.33 nM): -2.43%
- inhibition of SARS-CoV-2 cytopathic effect (10000 nM): -5.27%

SMILES: c1ccc2c(-c3cnn4cc(-c5ccc(N6CCNCC6)cc5)cnc34)ccnc2c1
- inhibition of SARS-CoV-2 cytopathic effect (1 nM): 1.9%
- inhibition of SARS-CoV-2 cytopathic effect (8.33 nM): 4.28%
- inhibition of SARS-CoV-2 cytopathic effect (100 nM): 1.29%
- inhibition of SARS-CoV-2 cytopathic effect (833.33 nM): -6.31%
- inhibition of SARS-CoV-2 cytopathic effect (10000 nM): -26.3%

SMILES: CCOCC(O)COc1ccc(NC(=O)CC[S+](C)C)cc1 (stereo not given) [suplatast]
- inhibition of SARS-CoV-2 cytopathic effect (1 nM): 2.01%
- inhibition of SARS-CoV-2 cytopathic effect (8.33 nM): -0.4%
- inhibition of SARS-CoV-2 cytopathic effect (100 nM): -0.49%
- inhibition of SARS-CoV-2 cytopathic effect (833.33 nM): 0.97%
- inhibition of SARS-CoV-2 cytopathic effect (10000 nM): 0.31%

SMILES: CSc1nc(-c2ccc(F)cc2)c(-c2ccnc(N[C@@H](C)c3ccccc3)c2)[nH]1
- inhibition of SARS-CoV-2 cytopathic effect (1 nM): -3.63%
- inhibition of SARS-CoV-2 cytopathic effect (8.33 nM): -2.6%
- inhibition of SARS-CoV-2 cytopathic effect (100 nM): -5.98%
- inhibition of SARS-CoV-2 cytopathic effect (833.33 nM): -4.77%
- inhibition of SARS-CoV-2 cytopathic effect (10000 nM): 1.96%

SMILES: CCN(CC)CCOc1ccc2c(c1)C(=O)c1cc(OCCN(CC)CC)ccc1-2 [tilorone]
- inhibition of SARS-CoV-2 cytopathic effect (1 nM): -0.99%
- inhibition of SARS-CoV-2 cytopathic effect (8.33 nM): 0.89%
- inhibition of SARS-CoV-2 cytopathic effect (100 nM): 1.34%
- inhibition of SARS-CoV-2 cytopathic effect (833.33 nM): 0.62%
- inhibition of SARS-CoV-2 cytopathic effect (10000 nM): 24.9% (active)

SMILES: CN(C)c1ccc(/C=C2\C(=O)Nc3ccccc32)cc1
- inhibition of SARS-CoV-2 cytopathic effect (1 nM): 2.81%
- inhibition of SARS-CoV-2 cytopathic effect (8.33 nM): -0.37%
- inhibition of SARS-CoV-2 cytopathic effect (100 nM): 1.44%
- inhibition of SARS-CoV-2 cytopathic effect (833.33 nM): 2.25%
- inhibition of SARS-CoV-2 cytopathic effect (10000 nM): 0.95%

SMILES: CC(C)[C@H]1C(=O)N[C@@H](CCCNC(=N)N)C(=O)NCC(=O)N[C@@H](CC(=O)O)C(=O)N[C@H](Cc2ccccc2)C(=O)N1C [cilengitide]
- inhibition of SARS-CoV-2 cytopathic effect (1 nM): -2.16%
- inhibition of SARS-CoV-2 cytopathic effect (8.33 nM): -0.5%
- inhibition of SARS-CoV-2 cytopathic effect (100 nM): -4.67%
- inhibition of SARS-CoV-2 cytopathic effect (833.33 nM): -11.1%
- inhibition of SARS-CoV-2 cytopathic effect (10000 nM): -12.6%

SMILES: O.O.O.O.O=C([O-])CC(O)(CC(=O)[O-])C(=O)[O-].[Li+].[Li+].[Li+] [lithium-citrate]
- inhibition of SARS-CoV-2 cytopathic effect (1 nM): 0.34%
- inhibition of SARS-CoV-2 cytopathic effect (8.33 nM): -0.51%
- inhibition of SARS-CoV-2 cytopathic effect (100 nM): -1.43%
- inhibition of SARS-CoV-2 cytopathic effect (833.33 nM): 1.38%
- inhibition of SARS-CoV-2 cytopathic effect (10000 nM): 1.33%
